The sample as a whole holds a higher share of hits than the screen did.
KDM5B inh = blocks human KDM5B histone demethylase activity; Q9UGL1; actives 2.6% (n = 220,000); KDM5B demethylase, FDH-coupled NADH fluorescence (FDH is formaldehyde dehydrogenase); Potency, µM (top dose mostly 57.7 µM), actives largely listed as inhibitors; AID 1347165; active = well fitted inhibition curve with a large enough effect; note: nearly all actives have a fitted effect of over 70% in size
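Measured: NADH fluorescence change, 30 min, RT. System: KDM5BΔAP 200 nM final, H3K4me3 peptide, α-KG, Fe(II), ascorbate, NAD⁺ plus FDH, pH 7.5 HEPES. Compounds: titrated, 10 min pre-incubation with enzyme.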
Each line names hits and unclear results; the compound was inactive in the other large screens.

COC1CCC12CCN(C(=O)c1cnn(C)c1)CC2 (stereo not drawn)	none
CCOc1cc(/C=C2/NC(=O)NC2=O)ccc1OCc1cccc(F)c1	none
Cc1ccc(-c2ccc3nnc(CNC(=O)c4cccn4C)n3n2)cc1C	none
NS(=O)(=O)c1ccc(N/N=C/c2cccc([N+](=O)[O-])c2)cc1	none
COc1ccc(CSc2nnc(Cc3ccc(OCC(C)C)cc3)n2C)cc1Br	none
Fc1ccc(CN2Cc3[nH]cnc3C[C@H]2c2nc(-c3ccc(F)c(Cl)c3)no2)cc1	KDM5B inh 35.5µM
Cn1c(SCc2cccc(Cl)c2)nc(=O)c2c1NC(=O)CC2c1ccc(OCC(N)=O)cc1 (stereo not drawn)	none
O=C1Nc2ccccc2CC12CCN2[S+](=O)([O-])c1cccs1 (stereo not drawn)	none
C/C(=N/O)c1cnn(-c2ccccc2)c1C	none
Cc1ccc(C(=O)NCc2ccc(-c3csc(C)n3)cc2)cc1	none
C=CCNC(=O)c1ccc(-c2nnc3ccc(NC(=O)C4CCC4)cn23)cc1	KDM5B inh 22.4µM
N#Cc1ccc(OCCCOc2ccc(C#N)cc2)cc1	none
CC(=O)Nc1ccc(NC(=O)CNC(=O)c2ccc3nc(-n4cccc4)sc3c2)cc1	none
CCCc1nc(NCc2ccncc2)c(C#N)c2c1CCCC2	none
COc1ccc(C(=O)NCc2nnc3ccc(-c4ccc(C)c(C)c4)nn23)cc1OC	none
O=C(c1cc(-c2cccc(C(F)(F)F)c2)c2nncn2n1)N1CCCC1	KDM5B inh 50.1µM
O=C(NCc1cccnc1)c1ccc2ccccc2c1	none
COc1ccccc1-c1ccnc(N[C@H]2CO[C@H]3[C@@H]2OC[C@@H]3NC(=O)Nc2cccc(C(F)(F)F)c2)n1	none
CCCNC(=O)COc1nc2ccccc2nc1N1CCOCC1	none
O=C(Nc1ccccc1)Nc1ccc([C@H]2OCC(=O)N(Cc3ccc(F)cc3)[C@@H]2CO)cc1	none
O=C(Nc1cnc(-c2ccc(Cl)cc2)nc1)c1ccc(F)c(F)c1	none
O=C(Nc1ncc(-c2ccccc2)c2c1OCC2)c1ccncc1	none
CCOC(=O)CNC(=O)c1cc(-c2ccccc2)nc2ccccc12	none
COc1cc(NC(=O)O[C@@H]2CO[C@H]3[C@@H]2OC[C@@H]3NC(=O)c2cccs2)cc(OC)c1	none
O=C(Nc1ccc(Cl)cc1)N1CCN(c2nc3ncccc3o2)CC1	none
C=CCNC(=O)c1c[nH]c2cccnc12	KDM5B inh 126µM
Cc1cccc(C(=O)NC(Nc2ccc(C)cc2C)C(Cl)(Cl)Cl)c1 (stereo not drawn)	none
Cc1[nH]c2ccccc2c1C(=O)C(C)Oc1ccccc1F (stereo not drawn)	none
O=[N+]([O-])c1cccc2nc(/C=C/c3cccc(F)c3)ccc12	none
Cc1nc2n(c(=O)c1C)CN(Cc1cccnc1)CN2c1ccc(Cl)cc1Cl	none
O=C(O)Cn1ccc2cc(OCCc3cccc(-c4ccccc4F)c3)cnc21	KDM5B inh 31.6µM
Cc1cccc(Nc2nnc(SC(C)C#N)s2)c1C (stereo not drawn)	none
Cc1ccsc1C(=O)NCC1Cn2cccc2CN1C (stereo not drawn)	KDM5B inh 32µM
Fc1c(F)c(C(F)(F)F)c(F)c(F)c1Sc1cccc2cccnc12	none
COc1cc(OC)c(C(=O)Nc2nc(C)c(C)s2)cc1OC	none
Cc1cc2nc(-c3cccc(NC(=O)c4ccccc4[N+](=O)[O-])c3)oc2cc1C	none
CN(C)CC(=O)Nc1ccc2n(c1=O)C[C@H]1C[C@@H]2CN(C(=O)c2ccc3ccccc3c2)C1	none
O=C(O)Cn1ccc2cc(OCc3cccc(-c4ccc(F)cc4F)c3)cnc21	KDM5B inh 35.5µM
O=C(Cc1c[nH]c2ncc(-c3cccc(CO)c3)cc12)NCc1cccnc1	KDM5B inh 32µM
CN1CCOc2c(C(=O)NCc3cccnc3)cc(-c3ccccc3F)cc21	KDM5B inh 25µM
COc1ccccc1C(=O)N1CCN2C(=O)N(Cc3cccnc3)C[C@H]2C1	none
Cc1ccc(-c2ccc(N)nc2)c2cccnc12	KDM5B inh 25µM
Cc1noc(C)c1C(=O)N1CCCN(S(=O)(=O)c2ccccc2)CCC(=O)NCC1	none
CC1(CNCc2ccccc2)COc2ccc(C(=O)Nc3cccnc3)cc2N1 (stereo not drawn)	none
Oc1ccc2c(c1)Oc1ncn3nc(COc4ccccc4)nc3c1C2c1ccccc1 (stereo not drawn)	none
O=C(c1nnc(CNCc2cccc(F)c2)n1-c1cccnc1)N1CCC[C@@H]1C(c1ccccc1)c1ccccc1	none
O=C1Nc2ccc(Br)cc2C(=O)N2CCN(C(=O)c3ccccc3)C[C@H]12	none
CCc1ccc(C2C=C(c3ccc(C)cc3)Nc3nnnn32)cc1 (stereo not drawn)	none
O=C(NCCc1ccccc1)c1ccc2c(c1)OCO2	none
Cc1ccc(CNc2ccc(C(=O)O)cc2)cc1	none
COCC(=O)Nc1ccc(-c2c(-c3ccccc3OC)nn(-c3ccc(C)cc3)c2OC(C)=O)cc1	KDM5B inh 22µM
Cc1cc(N2CCC(c3nccn3Cc3ccccn3)CC2)nc2ccccc12	KDM5B inh 32µM
CC(C)(C)CNC1(Cc2cc(CCO)on2)COC1	none
COc1ccc(-c2noc([C@@H]3CCCN3C(=O)c3ccc(Cl)cc3OC)n2)cc1OC	none
Cc1cn2nc(C(=O)NCc3cc(F)cc(F)c3)cc2c(N(C)Cc2ccccc2)n1	KDM5B inh 20µM
CCNC(=O)c1cccnc1OC1CCN(Cc2ccccn2)C1 (stereo not drawn)	KDM5B inh 20µM
CCc1nn(-c2ccc(OC)cc2)c(Oc2ccccc2F)c1CCC(=O)NCCOC	KDM5B inh 25µM
Cc1cccc(CNC(=O)c2cc3c(N(C)Cc4ccccc4)nc(C)cn3n2)c1	KDM5B inh 25µM
COc1ccccc1OCc1nnc(C(=O)N2CCC[C@@H]2C(c2ccccc2)c2ccccc2)n1-c1ccccc1	none
Cc1cccc(C)c1NC(=O)Cn1ccn2nc3c(c2c1=O)CCCC3	none
COc1ccccc1NC(=O)c1nc2ccccc2nc1N1CCOCC1	none
O=C(Cn1c(=O)c2c(ncn2Cc2ccccc2)n(Cc2ccccc2)c1=O)NCCc1ccccc1	none
NC(=O)C1CC(O)CN1 (stereo not drawn)	none
COc1ccc(NC(=O)N[C@H]2CO[C@H]3[C@@H]2OC[C@@H]3n2nnnc2Oc2ccccc2)cc1	none
O=C(O)CCCC(=O)N[C@H]1CO[C@H]2[C@@H]1OC[C@@H]2Nc1nccc(-c2cccc(F)c2)n1	KDM5B inh 35µM
CCc1ccc(C(=O)CSc2n[nH]c(CC)n2)cc1	none
Cn1cc(C(=O)NCCCN2CCCCCC2=O)c2ccccc21	none
O=C(NCc1ccc(Cl)c(Cl)c1)c1ccc2c(c1)OCO2	none
CCOCCCNCc1ccc(F)cc1	none
Cc1c(-c2ccccc2)oc2c(C(=O)NC(C)C3CC3)cccc2c1=O (stereo not drawn)	none
COc1cccc(N2CCN(C(=O)c3cn4ccnc(-c5ccccc5)c4n3)CC2)c1	none
CC(NC(=O)CSc1nnc(-c2cccnc2)n1-c1ccccc1)c1ccc2c(c1)OCCO2 (stereo not drawn)	none
O=C(O)/C=C/c1cc(Cl)cc(Cl)c1	none
O=C(Nc1ccc2ncnc(N3CCCCC3)c2c1)c1ccc(F)cc1	none
Cc1c(C(=O)NCc2nnc3n2CCCCC3)oc2ccccc12	none
